# Test results published in ChEMBL document CHEMBL1201862, “PubChem BioAssay data set” (2004).
# Out of some 400,000 compounds screened, about 1,900 (0.47%) were called active. Roughly 14% stayed inconclusive and do not appear here. How the calls were made is not given here. This excerpt belongs to a sample that is enriched for actives.
# Target: Ataxin-2 (Homo sapiens) (UniProt Q99700)
# Assay: qHTS for Inhibitors of ATXN expression.
# Assay type: functional
# Sequence of Ataxin-2 (Homo sapiens) (Q99700 whole entry): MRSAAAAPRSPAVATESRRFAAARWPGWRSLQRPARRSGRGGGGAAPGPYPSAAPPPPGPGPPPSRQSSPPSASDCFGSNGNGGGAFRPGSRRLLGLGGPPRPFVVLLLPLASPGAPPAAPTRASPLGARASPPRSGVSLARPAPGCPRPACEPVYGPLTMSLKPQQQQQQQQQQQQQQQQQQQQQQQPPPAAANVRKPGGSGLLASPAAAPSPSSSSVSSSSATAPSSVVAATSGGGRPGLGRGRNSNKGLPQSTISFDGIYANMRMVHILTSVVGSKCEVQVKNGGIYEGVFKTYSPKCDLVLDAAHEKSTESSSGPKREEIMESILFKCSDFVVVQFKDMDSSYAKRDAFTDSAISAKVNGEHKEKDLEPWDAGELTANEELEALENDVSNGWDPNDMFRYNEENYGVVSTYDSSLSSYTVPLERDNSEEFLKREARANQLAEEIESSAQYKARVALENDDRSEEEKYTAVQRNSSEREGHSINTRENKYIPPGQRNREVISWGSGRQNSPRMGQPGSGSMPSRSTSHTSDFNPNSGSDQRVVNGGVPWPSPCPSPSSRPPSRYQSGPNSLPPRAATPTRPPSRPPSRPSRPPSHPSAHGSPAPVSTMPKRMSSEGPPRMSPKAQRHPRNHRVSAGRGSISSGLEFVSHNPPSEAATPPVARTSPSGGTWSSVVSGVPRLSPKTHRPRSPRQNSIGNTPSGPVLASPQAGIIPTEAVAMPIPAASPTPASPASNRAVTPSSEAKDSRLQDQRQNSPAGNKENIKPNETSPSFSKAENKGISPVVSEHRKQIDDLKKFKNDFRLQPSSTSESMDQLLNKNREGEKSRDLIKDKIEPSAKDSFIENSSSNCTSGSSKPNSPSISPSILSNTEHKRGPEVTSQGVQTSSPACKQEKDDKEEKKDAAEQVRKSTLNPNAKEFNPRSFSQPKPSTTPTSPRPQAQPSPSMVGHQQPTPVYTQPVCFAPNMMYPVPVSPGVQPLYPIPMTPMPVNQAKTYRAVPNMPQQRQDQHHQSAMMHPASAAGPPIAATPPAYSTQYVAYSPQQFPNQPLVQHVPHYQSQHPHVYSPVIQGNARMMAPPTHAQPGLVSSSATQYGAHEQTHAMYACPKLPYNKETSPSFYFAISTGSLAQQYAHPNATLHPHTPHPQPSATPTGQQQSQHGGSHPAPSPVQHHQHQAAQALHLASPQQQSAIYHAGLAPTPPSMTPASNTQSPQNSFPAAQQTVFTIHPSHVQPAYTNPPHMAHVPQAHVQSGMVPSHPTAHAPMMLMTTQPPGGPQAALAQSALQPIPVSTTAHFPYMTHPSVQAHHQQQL
row,Structure (SMILES),Potency
1,COc1ccc(N2C(=O)NC(=O)/C(=C(/C)NCCc3c[nH]c4ccccc34)C2=O)cc1,inactive
2,Cn1c(=O)c2c(nc(NN/C=C3/C(=O)NC(=S)N(C4CCCCC4)C3=O)n2C)n(C)c1=O,inactive
3,COc1ccc(Nc2nc(N)nc(CSc3nc4ccccc4s3)n2)cc1,39.8 µM (active)
4,CN(c1ccc(O)cc1)c1ccc([N+](=O)[O-])c2nonc12,20 µM (active)
5,COc1cccc(C(c2nnnn2-c2ccc3c(c2)OCCO3)N2CCC3(CC2)C(=O)NCN3c2ccccc2)c1OC (stereo not drawn),39.8 µM (active)
6,CCCCCCCCn1sccc1=O,25.1 µM (active)
7,CCCCCCCSc1cc(OC)c(CCN(C)C)cc1OC,39.8 µM (active)
8,Cc1ccc(-c2cc(-c3ccc(C)cc3)[n+](-c3ccccc3)c(-c3ccc(C)cc3)c2)cc1,17.8 µM (active)
9,CN(C)c1ccc(/C=C/C=C2/C(=O)NC(=O)N(c3ccccc3)C2=O)cc1,15 µM (active)
10,CCC1C(=O)OCC1Cc1cncn1C (stereo not drawn),inactive
11,Cc1cc(C)cc(N2C(=O)NC(=O)/C(=C\c3cc(C)n(C)c3C)C2=O)c1,inactive
12,COc1ccc(NC(=O)c2cccn(Cc3ccc(Cl)cc3)c2=O)c(OC)c1,inactive
13,CCC(=O)N1N=C2C3CCN(CC3)C2C1c1ccc(C)cc1 (stereo not drawn),inactive
14,O=[N+]([O-])c1ccc(N2CCOCC2)c2cccnc12,inactive
15,COCCCNC(=O)c1c(N)n(Cc2ccco2)c2nc3ccccc3nc12,inactive
16,O=C(CCN1CCN(c2ccccc2)CC1)c1ccc(Br)cc1,39.8 µM (active)
17,NC(=O)c1cn(C2OC(CO)C(O)C2O)c2ncnc(N)c12 (stereo not drawn),0.316 µM (active)
18,Clc1ccc2sc(C3CCNCC3)nc2c1,inactive
19,Cc1ccc(C[n+]2c(-c3ccc(C)cc3)cc(-c3ccc(C)cc3)cc2-c2ccc(C)cc2)cc1,12.6 µM (active)
20,COc1ccc(-n2nnnc2C(c2ccnc3ccccc23)N2CCC3(CC2)C(=O)NCN3c2ccccc2)cc1 (stereo not drawn),39.8 µM (active)

row,Structure (SMILES),Potency
1,Fc1cccc(F)c1CN1CCN(c2ccc(Cl)cc2)CC1,inactive
2,CC(C)(C)n1nnnc1C(c1cc2ccccc2o1)N1CCC2(CC1)C(=O)NCN2c1ccccc1 (stereo not drawn),39.8 µM (active)
3,CC(C)OC(=O)c1c(N)n(CC2CCCO2)c2nc3ccccc3nc12 (stereo not drawn),inactive
4,CC1(C)OC(c2ccccc2)=C/C(=C/C=C2C(=O)NC(=S)NC2=O)O1,inactive
5,CCCCn1c(NC(=O)c2ccco2)c(C(=O)OCC)c2nc3ccccc3nc21,inactive
6,CN(C)c1c([N+](=O)[O-])cc(N2C(=O)C=CC2=O)cc1[N+](=O)[O-],25.1 µM (active)
7,O=c1ccc2cc(O[C@@H]3O[C@H](CO)[C@@H](O)[C@H](O)[C@H]3O)c(O)cc2o1,inactive
8,COCCCn1c(=O)/c(=C\c2ccccc2OC(F)F)s/c1=C(/C#N)C(=O)NCCOC,inactive
9,C/C(=C\c1ccc(N(C)C)cc1)[N+](=O)[O-],22.4 µM (active)
10,COCCOC(=O)c1c(N)n(Cc2ccco2)c2nc3ccccc3nc12,inactive
11,CCOC(=O)[C@]12Cc3ccccc3[C@H]1N(C(C)C)C(=O)c1ccccc12,22.4 µM (active)
12,COP(=O)(OC)c1nc(-c2cccc3ccccc23)oc1NCCc1ccccc1,inactive
13,CCCCn1c(NS(=O)(=O)c2ccccc2)c(C(=O)OCC)c2nc3ccccc3nc21,inactive
14,CC(=O)OC1C2(CC3N4C(=O)C5(CO)SSC4(CC31O)C(=O)N5C)OC(C)C(C)(C)C2=O (stereo not drawn),2.38 µM (active)
15,COc1ccccc1N1CCN(C(=O)c2cc3c(-c4ccccc4F)nn(C)c3s2)CC1,35.5 µM (active)
16,CCCNC(=O)c1c(N)n(CC2CCCO2)c2nc3ccccc3nc12 (stereo not drawn),inactive
17,Oc1nc2ccccc2n1C1CCN(C(c2ccccc2OC(F)(F)F)c2nnnn2-c2ccc3c(c2)OCCO3)CC1 (stereo not drawn),39.8 µM (active)
18,CN1/C(=C\C=C2C(=O)NC(=S)NC2=O)C(C)(C)c2ccccc21,35.5 µM (active)
19,COc1cccc(-c2nc3cc4c(cc3cc2CN(C(=O)c2cccs2)C2CC2)CCC4)c1OC,35.5 µM (active)
20,C=CC[C@@H](CC/C=C/C=C/CC/C=C\[C@@H]1CSC([C@@H]2C[C@@H]2C)=N1)OC,17.8 µM (active)

row,Structure (SMILES),Potency
1,Cc1c(CC(=O)N2C[C@H]3C[C@@H](C2)c2cccc(=O)n2C3)c(=O)oc2cc(O)c(Cl)cc12,inactive
2,Clc1ccc2c(c1)C(OC1CN3CCC1CC3)c1ccccc1CS2 (stereo not drawn),28.2 µM (active)
3,C#CCN1C(=O)S/C(=C\c2ccc(N3CCOCC3)cc2C)C1=O,inactive
4,COc1ccc2cc1Oc1ccc(cc1)C[C@H]1c3cc(c(OC)cc3CCN1C)Oc1c(O)c(OC)cc3c1[C@H](C2)N(C)CC3,20 µM (active)
5,Cc1cc(C=C2C(=O)NC(=S)NC2=O)c(C)n1-c1ccc2c(c1)OCO2,39.8 µM (active)
6,COC(=O)c1ccc(C(C(=O)NC2CCCCC2)N(CCN2CCOCC2)C(=O)Cc2cccs2)cc1 (stereo not drawn),inactive
7,O=C(c1cccn2c(=O)c3cc(Br)ccc3nc12)N1CCC2(CC1)OCCO2,inactive
8,COc1ccc(CN2Cc3cnnn3-c3ccccc3C2C#N)cc1 (stereo not drawn),12.6 µM (active)
9,Nc1c(C(=O)NCCN2CCOCC2)c2nc3ccccc3nc2n1Cc1ccccc1,inactive
10,COC(=O)C1=C(c2cccc(OCc3ccccc3)c2)C[C@@H]2CC[C@H]1N2C(=O)NC1CCN(Cc2ccccc2)CC1,22.4 µM (active)
11,Cc1cnc(SCc2ccccn2)nc1C1CCCN(C(=O)c2scc3c2CCCC3)C1 (stereo not drawn),25.1 µM (active)
12,CCCC[C@@H](C)C[C@@H](C)C(=O)N(C)[C@@H](CC(C)C)C(=O)N[C@H](C(=O)N(C)[C@H](C(=O)N1C[C@@H](O)C[C@H]1C(=O)N1C(=O)C=C[C@@H]1C)C(C)C)C(C)OC(C)=O (stereo partly drawn),10 µM (active)
13,COCCNC(=O)c1c(N)n(Cc2ccco2)c2nc3ccccc3nc12,inactive
14,COc1cccc(C(c2nnnn2C2CCCC2)N2CCC3(CC2)C(=O)NCN3c2ccccc2)c1OC (stereo not drawn),39.8 µM (active)
15,CC(Cc1ccccc1)NC(=O)CCCCC(=O)NC(C)Cc1ccccc1 (stereo not drawn),inactive
16,COc1ccc(C(=O)C2CCCN(Cc3cnc(C)s3)C2)c(OC)c1 (stereo not drawn),inactive
17,O=C(NNC(=O)C12CC3CC(CC(C3)C1)C2)c1ccccc1F,inactive
18,Nc1c(C(=O)NCCN2CCOCC2)c2nc3ccccc3nc2n1Cc1ccco1,inactive
